In PubChem BioAssay one finds composite z-score and composite Z-score data, which are given here for 15 compounds.

The target in one test is Albumin (Bos taurus) (UniProt P02769). Description: bovine serum albumin binders on microarray, profiling panel, artefact control for SMM control protein annotation, biochemical, small-molecule microarray, Alexa647 label, 635/667 nm fluorescence (AID 1118).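 Further: score merges 667 nm emission intensity and signal-to-noise per printed compound spot.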 Particulars: BSA-A647 binding, fluorescence 635 nm, higher = more signal.
Sequence of Albumin (Bos taurus) (P02769 whole entry, looked up): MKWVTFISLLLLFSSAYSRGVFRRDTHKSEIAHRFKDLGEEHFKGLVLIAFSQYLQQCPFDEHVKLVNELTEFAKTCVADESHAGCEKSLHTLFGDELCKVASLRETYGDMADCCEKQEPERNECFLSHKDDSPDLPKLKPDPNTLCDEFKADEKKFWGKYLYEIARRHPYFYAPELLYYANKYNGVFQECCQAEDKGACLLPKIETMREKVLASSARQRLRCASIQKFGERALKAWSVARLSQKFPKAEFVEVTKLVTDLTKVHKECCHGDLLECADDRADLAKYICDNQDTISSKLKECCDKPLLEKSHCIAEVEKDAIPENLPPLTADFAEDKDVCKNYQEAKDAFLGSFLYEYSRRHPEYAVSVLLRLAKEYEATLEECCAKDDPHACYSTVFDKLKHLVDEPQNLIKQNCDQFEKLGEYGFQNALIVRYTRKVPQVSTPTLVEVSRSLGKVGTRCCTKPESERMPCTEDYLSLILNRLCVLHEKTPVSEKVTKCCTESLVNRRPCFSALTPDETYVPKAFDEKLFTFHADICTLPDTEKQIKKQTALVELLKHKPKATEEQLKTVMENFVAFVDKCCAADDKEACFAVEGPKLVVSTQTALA
Test [1] can be described thus: small-molecule microarray binders of probe aXIP, primary screen, biochemical, NeuroSMM set, 635/667 nm fluorescence (AID 1119).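 Further: probe is the protein aXip251-270 applied at 1 µg/mL to compound-printed slides; binding of probe to printed compounds measured as 667 nm fluorescence plus signal to noise.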 Particulars: higher = more signal, called active from +8 up or from −8 down.
The nature of test [2]: small-molecule binders of probe aNOTCH3, primary screen, biochemical, small-molecule microarray, 635/667 nm fluorescence (AID 1120).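 Further: probe is a biotin-tagged antibody raised against NOTCH3 rather than NOTCH3 protein; score merges spot fluorescence near 667 nm with spot signal to noise.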 As to conditions: higher = more signal.
Test [3] in a line: small-molecule binders of probe aNOTCH2, primary screen, biochemical, small-molecule microarray, 635/667 nm fluorescence (AID 1121).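 Further: score merges feature fluorescence read at 667 nm with its signal to noise.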 Particulars: higher = more signal.
Test [4] has as its target Carbonic anhydrase 2 (Homo sapiens) (UniProt P00918). Description: CAII small-molecule binders, profiling panel, biochemical, small-molecule microarray, Alexa647-labelled CAII (AID 1122). As to conditions: CAII-A647 binding fluorescence, higher = more signal.
Test [5] can be described thus: COS7 lysate on small-molecule microarray, probe aHis, 635 nm (AID 1123).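 Further: z-score combines 667nm fluorescence intensity with signal-to-noise per printed compound spot.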 As to conditions: COS7 cell lysate, fluorescence, higher = more signal.
Test [6] in a line: compound binding in COS7 lysate, probe aLAP1, primary screen, cell lysate, small-molecule microarray (AID 1124).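 Further: lysate comes from COS7 cells expressing LAP1 and is applied at 0.3 µg/mL; score merges spot fluorescence near 667 nm with signal-to-noise over triplicate slides.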 Particulars: probe aLAP1, fluorescence, higher = more signal.
For the next test, the system named is Sam68 (KHDRBS1). Description: Sam68 small-molecule binders, primary screen, biochemical, small-molecule microarray, 635 nm fluorescence (AID 1125).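 Further: score merges 667 nm channel intensity with signal to noise over triplicate slides.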 As to conditions: small-molecule microarray binding, higher = more signal.
The test system of test [7] is Chordin-like protein 2 (CHRDL2). Description: CHRDL2 small-molecule binders, primary screen, biochemical, small-molecule microarray, 635 nm fluorescence (AID 1126).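 Further: printed compound slides probed with Chrdl2 protein at 4 µg/mL for 1 h at 4 C; score merges 667 nm emission intensity with signal to noise over three replicate slides.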 As to conditions: small-molecule microarray binding, fluorescence 635 nm; higher = more signal.
In test [8] the target is Concanavalin-A (Canavalia ensiformis) (UniProt P02866). Description: ConA small-molecule binders, primary screen, artefact control for SMM control protein annotation, biochemical, small-molecule microarray, Alexa647 label, 635 nm (AID 1127).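 Further: z combines 667 nm emission intensity with signal-to-noise across three replicate slides.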 Particulars: ConA-A647 binding fluorescence, higher = more signal.
Sequence of Concanavalin-A (Canavalia ensiformis) (P02866 whole entry, looked up): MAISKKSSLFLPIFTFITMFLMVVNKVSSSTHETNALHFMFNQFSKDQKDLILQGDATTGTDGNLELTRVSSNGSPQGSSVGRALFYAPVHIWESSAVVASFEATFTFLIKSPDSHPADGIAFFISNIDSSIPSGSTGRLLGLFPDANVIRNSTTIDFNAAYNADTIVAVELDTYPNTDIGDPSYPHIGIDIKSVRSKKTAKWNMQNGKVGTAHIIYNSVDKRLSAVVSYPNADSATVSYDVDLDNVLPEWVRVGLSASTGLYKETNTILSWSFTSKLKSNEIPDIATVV

Calls of active or inactive are those of the source.

As to `O=C1OCCC/C=C\[C@H]2OC34C=CCN(CCN5CCOCC5)C(=O)[C@H]3N(CCO)C(=O)[C@@H]4C12` (stereo not given in full), the composite z-score in the test with Albumin (Bos taurus) was 0.394; in test [2], -0.346; in [3], -0.211; in [4] it was 0.866; in test [5], -0.0995; in test [6] it was -0.0129. Further, the composite z-score is -0.779 in the test with Sam68 (KHDRBS1), -0.601 in test [7] and -1.09 in test [8]. Further, the composite Z-score in test [1] was 0.0421 (inactive).

As to `C=CCCN(CC#C[C@H]1Oc2ccccc2S(=O)(=O)N2CCC[C@@H]12)S(=O)(=O)c1ccc(C)cc1`, the composite z-score with Albumin (Bos taurus) was 0.0985; in test [2], 0.0311; in test [3], -0.102; in test [4] it was 0.208; in test [5] it was 0.273; in [6], 0.758. Also, the composite z-score is 0.215 with Sam68 (KHDRBS1), 0.607 in test [7] and -0.464 in [8]. In addition, the composite Z-score in [1] was 0.671 (inactive).

With `COCCOC(=O)N1C(=O)[C@@]2(c3cc(C#Cc4ccc(OC)cc4)ccc31)[C@H](c1ccc(OCCO)cc1)N1[C@H](c3ccccc3)[C@H](c3ccccc3)OC(=O)[C@H]1[C@@H]2C(=O)N1CCc2cc(OC)c(OC)cc2C1`, the composite z-score with Albumin (Bos taurus) was -0.536; in [2], 0.0194; in test [3] it was -0.0907; in test [4], 0.228; in test [5], 0.875; in test [6] it was 0.556. Besides, the composite z-score in the test with Sam68 (KHDRBS1) is 1.17; in test [7], 0.599; in [8] it was 0.843. Besides, the composite Z-score in test [1] is 0.343 (inactive).

As to `CCCCCCC#C[Si](O[C@H](c1ccccc1)c1cn([C@H](C)c2ccccc2)nn1)(C(C)C)C(C)C`, the composite z-score was 0.672 with Albumin (Bos taurus); 0.155 in test [2]; -0.0843 in test [3]; -0.0858 in [4]; 0.19 in test [5]; -0.164 in test [6]. The composite z-score is 0.729 in the test on Sam68 (KHDRBS1), 0.267 in test [7] and 0.809 in test [8]. For the same compound, in test [1], the composite Z-score was 0.282 (inactive).

For `O=C1OCC=C[C@H]2OC34C=CCN(c5ccc6ccccc6c5)C(=O)[C@H]3N(CCO)C(=O)[C@@H]4[C@@H]12` (stereo not given in full), the composite z-score is -0.855 with Albumin (Bos taurus); -0.172 in test [2]; -0.115 in test [3]; 0.804 in test [4]; 0.174 in test [5]; -0.532 in test [6]. Further, the composite z-score was -0.873 with Sam68 (KHDRBS1), -2.08 in test [7] and -0.681 in test [8]. Besides, the composite Z-score in [1] is 0.138 (inactive).

`CN(C)CCCCCCNC(=O)[C@@H]1C[C@@H]2C(=O)N[C@@H](Cc3ccccc3)C(=O)N2[C@@H]1c1cccc(OCCO)c1`: the composite z-score in the test with Albumin (Bos taurus) was -0.0152; in test [2] it was 0.0715; in [3], -0.0793; in test [4], 0.784; in [5] it was 2.51; in test [6] it was 0.142. Further, the composite z-score in the test on Sam68 (KHDRBS1) amounted to 1.31; in [7], 0.711; in test [8], 1.11. The composite Z-score in test [1] is 0.816 (inactive).

On to `C=C(C(=O)CC[C@@H](OC(C)=O)c1ccc(OCCO)cc1)C(C)C`, for which the composite z-score with Albumin (Bos taurus) was 0.773; in test [2], -0.122; in test [3] it was -0.0908; in [4] it was 0.76; in test [5], 1.57; in test [6], -0.773. The figures for the composite z-score (in the test on Sam68 (KHDRBS1); in test [7]; in test [8]) were 0.135, 0.0246 and 0.187, respectively. In addition, the composite Z-score in test [1] was 0.154 (inactive).

In the case of `O=C1O[C@H](c2ccccc2)[C@H](c2ccccc2)N2[C@H]1[C@@H](C(=O)Nc1nc3ccccc3s1)[C@]1(C(=O)Nc3ccc(C#CC4=CCCCC4)cc31)[C@H]2c1ccc(OCCO)cc1`, the composite z-score was 0.897 with Albumin (Bos taurus); 0.225 in test [2]; -0.0144 in test [3]; 0.761 in test [4]; 2.68 in [5]; 0.596 in test [6]. Moreover, the figures for the composite z-score (in the test on Sam68 (KHDRBS1); in test [7]; in test [8]) were 1.3, 0.448 and 1.12, respectively. The composite Z-score in [1] is -0.495 (inactive).

Take `COc1ccccc1CN1C(=O)c2ccccc2[C@](Cc2ccccc2I)(C(=O)NCc2ccccc2)[C@@H]1c1ccc(CO)cc1`: the composite z-score with Albumin (Bos taurus) was 0.717; in test [2], -0.0682; in test [3], -0.0211; in test [4], 0.345; in test [5] it was 1.77; in test [6] it was 0.729. In addition, the composite z-score is 0.505 in the test with Sam68 (KHDRBS1), -0.748 in test [7] and -0.0126 in test [8]. Besides, the composite Z-score in test [1] was 0.265 (inactive).

As to `C=CCOC(=O)[C@H]1[C@@H]2C(=O)O[C@@H](c3ccccc3)[C@@H](c3ccccc3)N2[C@@H](c2ccc(OCCOC(=O)[C@H]3C[C@H]4C(=O)N[C@@H](CCCC[N+](C)(C)C)C(=O)N4[C@H]3c3ccc(O)cc3)cc2)[C@]12C(=O)Nc1ccccc12`, the composite z-score with Albumin (Bos taurus) is -0.317; in test [2], 0.0306; in [3], -0.14; in [4], 0.456; in [5] it was 0.776; in [6], 0.411. In addition, the composite z-score amounted to 0.028 in the test with Sam68 (KHDRBS1), 0.518 in test [7] and 0.843 in test [8]. For the same compound, the composite Z-score in [1] is 0.0338 (inactive).

In the case of `CCCC[C@@H]1C[C@H]1[C@@H](NC(=O)c1ccccc1)c1ccccc1`, the composite z-score was 0.0945 with Albumin (Bos taurus); 0.667 in test [2]; 0.253 in test [3]; -0.0524 in test [4]; 0.506 in test [5]; -0.159 in test [6]. The values for the composite z-score (in the test on Sam68 (KHDRBS1); in [7]; in [8]) were 0.138, -0.608 and -0.482, respectively. The composite Z-score in [1] is 0.103 (inactive).

Consider `O=C1OCCC=C[C@H]2OC34C=CCN(c5ccc6ccccc6c5)C(=O)[C@H]3N(CCCCCCO)C(=O)[C@@H]4C12` (stereo not given in full), for which the composite z-score in the test with Albumin (Bos taurus) was -0.768; in test [2], -0.161; in test [3], -0.14; in test [4], 0.82; in [5] it was 0.386; in [6] it was -0.674. Besides, the composite z-score is 0.264 with Sam68 (KHDRBS1), -0.853 in [7] and -1.01 in [8]. In addition, the composite Z-score in [1] is 0.938 (inactive).

Take `COC(=O)[C@@]1(Cc2ccccc2)[C@H]2c3cc(C(=O)N(C)C)n(Cc4cc(F)c(F)c(F)c4)c3C[C@H]2CN1C(=O)c1ccccc1`: the composite z-score with Albumin (Bos taurus) was 1.04; in test [2], 0.692; in [3], 0.289; in [4] it was 0.656; in test [5], 2.8; in test [6], 0.525. Moreover, the composite z-score was 1.32 with Sam68 (KHDRBS1), -0.801 in [7] and 0.953 in test [8]. In addition, the composite Z-score in test [1] is -0.389 (inactive).

As for `COc1ccc(C(=O)Nc2cccc(CN3C(=O)[C@@]4(O[C@@H](CC(=O)N5Cc6ccccc6C[C@H]5CO)[C@H]([Si](C)(C)c5ccc(OC)cc5)[C@H]4C)c4ccccc43)c2)cc1`, the composite z-score is -1.04 with Albumin (Bos taurus); 0.127 in test [2]; -0.14 in test [3]; 0.576 in test [4]; 1.15 in test [5]; -0.0148 in [6]. The results for the composite z-score (in the test on Sam68 (KHDRBS1); in test [7]; in test [8]) were 1.04, 1.38 and 1.08, respectively. Besides, in test [1], the composite Z-score is 0.008 (inactive).

In the case of `C=C(CCCC)C(=O)CC[C@H](OC(=O)c1ccccc1-c1ccccc1C(=O)O)c1ccc(CO)o1`, the composite z-score in the test with Albumin (Bos taurus) is 0.734; in [2] it was -0.0014; in [3], -0.14; in [4], 0.15; in test [5], 0.455; in test [6] it was 0.645. Also, the composite z-score in the test on Sam68 (KHDRBS1) stood at 1.29; in [7], 0.82; in test [8] it was 0.933. The composite Z-score in test [1] was 0.0663 (inactive).
